NS1 function inh: inhibitors of influenza NS1 protein function; Potency, µM (doses to about 46.1 µM), for the others: top-dose activity, positive = more growth; 0.4% of 270,000 active; AID 2326; calls by dose curve; note: actives are rising curves; nearly all actives have a fitted effect of over 50% in size
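Compounds were scored for reversing the slow growth caused by influenza A NS1 in S. cerevisiae, measured by optical density at 600 nm. Assay medium contained 2% galactose at pH 6.0; NS1-free yeast of the same strain were the positive control.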
Sm TGR inh: inhibitors of Schistosoma mansoni thioredoxin glutathione reductase; Potency, µM (top dose mostly 114 µM), for the others: at the top dose activity change, negative = inhibition, most hits filed as inhibitors; 3% of 360,000 active; Q962Y6; purified TGR, DTNB reduction, TNB absorbance 405 nm; note: % is set by controls: 0 for no effect and ±100 for the full control effect; nearly all actives have a fitted effect of over 60% in size
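Kinetic colorimetric format: TGR-catalysed, NADPH-driven DTNB reduction monitored via TNB absorbance. Enzyme dispensed at 20 nM; compound exposure 15 min at room temperature before reaction start.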
LmPK inhibitor: LmPK (Leishmania mexicana) enzyme inhibition | purified LmPK, Kinase-Glo ATP luminescence, 1 h | Potency, µM (doses to about 57.5 µM), for the others: top-dose activity change, negative = inhibition, most hits filed as inhibitors | 0.37% of 290,000 active | AID 1721; note: % is set by controls: 0 for no effect and ±100 for the full control effect
Target sequence (Q27686 whole entry, looked up): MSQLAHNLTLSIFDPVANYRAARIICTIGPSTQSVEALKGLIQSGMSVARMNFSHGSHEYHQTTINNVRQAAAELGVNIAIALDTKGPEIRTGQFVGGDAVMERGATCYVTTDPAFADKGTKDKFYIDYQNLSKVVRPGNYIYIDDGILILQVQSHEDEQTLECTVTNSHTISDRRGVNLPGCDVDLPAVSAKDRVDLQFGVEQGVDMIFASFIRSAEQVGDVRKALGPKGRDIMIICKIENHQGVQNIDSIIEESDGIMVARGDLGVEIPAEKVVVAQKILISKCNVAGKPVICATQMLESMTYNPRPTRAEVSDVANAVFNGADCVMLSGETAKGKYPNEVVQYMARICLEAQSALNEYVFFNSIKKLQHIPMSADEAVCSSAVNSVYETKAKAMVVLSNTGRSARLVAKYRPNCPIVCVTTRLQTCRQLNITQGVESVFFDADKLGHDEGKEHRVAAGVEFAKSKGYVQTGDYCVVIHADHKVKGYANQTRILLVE
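ATP generated from ADP (0.1 mM) and PEP (0.5 mM) by 0.1 nM LmPK over 1 h at room temperature (pH 7.2 imidazole buffer) was detected by coupled luciferase luminescence. Values were normalized to uninhibited and no-enzyme wells.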
RE007 growth inh: less growth of the S. pombe RE007 Vpr strain; Potency, µM (series often up to 92.2 µM), for the others: at the top dose activity change, negative = less growth, hits mostly inhibitors; S. pombe RE007 Vpr strain, BacTiter-Glo ATP luminescence, 24 h; 0.21% of 360,000 active; active = well fitted falling curve with a large enough effect; inconclusive = small, poorly fitted or top-dose-only effect; inactive = no such curve, though single readings can be large or run the other way; note: % is set by controls: 0 for no effect and ±100 for the full control effect; nearly all actives have a fitted effect of over 50% in size
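Fission yeast RE007 carrying one integrated HIV-1 vpr copy, seeded at OD 0.01 in PMG+AL medium with 23 nL pinned compound. Grown 24 h at 30 degrees; viability read by BacTiter-Glo luminescence after 5 min.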
Tb PYK inh: T. brucei pyruvate kinase inhibition; Q57TT1; TbPYK enzyme, Kinase-Glo Plus ATP luminescence, 45 min; Potency, µM (series often up to 76.8 µM), inactives show at the highest dose activity, negative = inhibition, actives largely listed as inhibitors; 0.12% of 410,000 active; note: % is set by controls: 0 for no effect and ±100 for the full control effect; nearly all actives have a fitted effect of over 50% in size
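Activity of T. brucei pyruvate kinase was followed by Kinase-Glo Plus luminescence after the enzyme reacted 45 min at room temperature with 130 uM ADP (final) and substrate. Test compounds were added before ADP at multiple concentrations.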
Giardia FBPA inh-1: Giardia lamblia aldolase inhibition | A8B2U2 | purified Giardia FBPA | Potency, µM (top dose mostly 59.6 µM), for the others: at the highest dose activity, negative = inhibition, actives largely listed as inhibitors | 0.71% of 290,000 active; note: % is set by controls: 0 for no effect and ±100 for the full control effect; nearly all actives have a fitted effect of over 55% in size
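40 nM FBPA preincubated 10 min at RT with compound (up to 57.5 uM final), then substrate plus GAPDH/TPI/NAD/arsenate coupling and diaphorase/resazurin added. Fluorescence read after 20 min at RT, 525/598 nm.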
Giardia growth: inhibitors of Giardia lamblia growth | Potency, µM (titrated, usually from 57.5 µM), inactives show at the highest dose activity change, negative = inhibition, actives largely listed as inhibitors | Giardia lamblia trophozoite growth inhibition | shares compounds with Giardia FBPA inh-1 | AID 2785 | 5% of 1,500 active;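 note: trophozoites exposed to compound for 48 h at 37 °C; % is set by controls: 0 for no effect and ±100 for the full control effect; nearly all actives have a fitted effect of over 70% in size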
Mammal cell tox: counter-screen for Giardia aldolase inhibitors: mammalian cell toxicity; Potency, µM (doses to about 57.5 µM), for inactives: at the highest dose viability change, negative = toxicity, actives largely listed as inhibitors; 4% of 1,500 active; shares compounds with Giardia FBPA inh-1; mammalian cell viability counter-screen, qHTS; AID 2786;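 note: Chinese hamster ovary cells used as mammalian cytotoxicity surrogate; viability measured as cellular ATP by luminescence; compound exposure lasted 48 h before reading; % is set by controls: 0 for no effect and ±100 for the full control effect; nearly all actives have a fitted effect of over 60% in size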
Giardia FBPA inh-2: confirmation of Giardia fructose-bisphosphate aldolase inhibitors; shares compounds with Giardia FBPA inh-1; purified Giardia aldolase enzyme activity, qHTS; Potency, µM (titrated, usually from 57.5 µM), for inactives: top-dose activity change, negative = inhibition, actives largely listed as inhibitors; 5% of 1,500 active; note: % is set by controls: 0 for no effect and ±100 for the full control effect; nearly all actives have a fitted effect of over 45% in size
Rabbit aldolase: rabbit FBP aldolase inhibition by Giardia aldolase hits; shares compounds with Giardia FBPA inh-1; Rabbit muscle FBPA enzyme inhibition, selectivity counter-screen; Potency, µM (titrated, usually from 57.5 µM), without a hit: top-dose activity, negative = inhibition, most hits filed as inhibitors; 4% of 1,500 active; AID 2794; note: % is set by controls: 0 for no effect and ±100 for the full control effect; nearly all actives have a fitted effect of over 60% in size
Target sequence (P00883 whole entry, looked up): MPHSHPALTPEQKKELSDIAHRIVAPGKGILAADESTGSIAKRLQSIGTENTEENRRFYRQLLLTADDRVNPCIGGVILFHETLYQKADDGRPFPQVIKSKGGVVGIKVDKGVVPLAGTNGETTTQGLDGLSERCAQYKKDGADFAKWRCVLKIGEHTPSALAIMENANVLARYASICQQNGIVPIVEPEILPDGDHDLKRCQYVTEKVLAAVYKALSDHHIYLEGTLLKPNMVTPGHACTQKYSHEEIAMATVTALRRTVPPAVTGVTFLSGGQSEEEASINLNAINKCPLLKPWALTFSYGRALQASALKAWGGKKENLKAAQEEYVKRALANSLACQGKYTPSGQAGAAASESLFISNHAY
GAPDH counter: counter-screen for Giardia aldolase inhibitors: GAPDH coupling enzyme | shares compounds with Giardia FBPA inh-1 | Potency, µM (titrated, usually from 57.5 µM), for the others: top-dose activity change, negative = inhibition, actives largely listed as inhibitors | 6% of 1,500 active | GAPDH coupling enzyme counterscreen, biochemical, qHTS | AID 2795; note: % is set by controls: 0 for no effect and ±100 for the full control effect; nearly all actives have a fitted effect of over 55% in size
* marks the source's active call; other numbers are inactive results; ? = inconclusive; nt = no result given; [ ] = dose if it differs, or a comment. In the library only some 3.5% were active in any assay of this set; here they are far more common. Unless noted, calls come from the whole dose curve; as a rule, active = well fitted curve in the direction sought with a large enough effect; inconclusive = small, poorly fitted or top-dose-only effect, or another doubt; inactive = no such curve, though single readings can be large; an effect the other way counts as inactive or inconclusive. Potency is the fitted concentration of half-maximal effect.

SMILES	NS1 function inh	Sm TGR inh	LmPK inhibitor	RE007 growth inh	Tb PYK inh	Giardia FBPA inh-1	Giardia growth	Mammal cell tox	Giardia FBPA inh-2	Rabbit aldolase	GAPDH counter
CNC[C@@H](O)[C@@H](O)[C@H](O)[C@H](O)CO	nt	nt	nt	nt	-3%	nt	nt	nt	nt	nt	nt
COc1ccc(-c2noc(N3CCC(C(=O)N(C)c4cc(Cl)ccc4OC)CC3)n2)cc1	nt	-4%	nt	nt	0%	nt	nt	nt	nt	nt	nt
COc1ccccc1/C=N/Nc1nncc2ccccc12	0%	2%	-6%	-8%	-8%	-10%	nt	nt	nt	nt	nt
CCc1ccc(NCc2cc3cc4c(cc3n(CC(=O)Nc3ccccc3Cl)c2=O)OCO4)cc1	nt	-35%	nt	nt	4%	nt	nt	nt	nt	nt	nt
Cc1c(C(=O)O)c(C(=O)O)nc2ccc(N3CCOCC3)cc12	nt	-17%	0%	nt	nt	11µM*	25%	8%	?	-21%	?
CCc1ccccc1NC(=O)CN(Cc1ccccc1)S(=O)(=O)c1ccc(Br)cc1	nt	0%	nt	nt	3%	nt	nt	nt	nt	nt	nt
O=S(=O)(c1ccc(F)cc1)N1CCN(CC(O)COc2ccccc2F)CC1 (stereo not drawn)	-4%	-8%	2%	-3%	-1%	28µM*	?	-15%	2%	1%	7%
CC1CCCN(S(=O)(=O)c2ccc(C(=O)Nc3nnc(C4=COCCO4)o3)cc2)C1 (stereo not drawn)	-19%	5%	5%	nt	nt	28µM*	-3%	14%	11%	10%	15%
COc1ccc(N)cc1-n1c(C)ccc1C	10%	16µM*	-9%	-4%	-22%	?	12%[38.3 µM]	3%	?	?	8.9µM*
CCOC(=O)c1c(C)[nH]c(C(=O)CN2C(=O)NC3(CCCC3)C2=O)c1C	0%	4%	0%	5%	0%	5%	nt	nt	nt	nt	nt
COc1ccccc1CNC(=O)CSc1nc(=O)[nH]c2c1CCCC2	nt	3%	nt	nt	6%	nt	nt	nt	nt	nt	nt
O=C(NCc1ccccc1)c1ccc(CSc2nc3cccnc3n2Cc2cccc(F)c2)cc1	nt	4%	nt	nt	-12%	nt	nt	nt	nt	nt	nt
Cc1nc(NS(=O)(=O)c2ccccc2)sc1NC(=O)Nc1ccccc1	8%	nt	5%	-1%	-9%	3%	nt	nt	nt	nt	nt
COC(=O)c1ccc(Cl)cc1NC(=O)NCCc1c(C)nn(C)c1C	nt	-5%	nt	nt	-6%	nt	nt	nt	nt	nt	nt
Cn1c(SCC(=O)c2ccc(O)c(O)c2)nnc1-c1cccs1	0%	-14%	-3%	-11%	-5%	5µM*	10%[38.3 µM]	-27%	?	-9%	-10%
C#CCNC(=O)C1=C[C@@H](C2CC2)C[C@@H](OCCCCO)O1	1%	?	-2%	-1%	1%	-9%	nt	nt	nt	nt	nt
NC(=S)NNc1ccnc2cc(Cl)ccc12	nt	7%	8%	-1%	-3%	16µM*	?	-4%	-4%	-3%	15%
O=C(CSC1=Nc2ccccc2C2=NC(Cc3ccccc3)C(=O)N12)Nc1ccccc1C(F)(F)F (stereo not drawn)	nt	5%	nt	nt	-2%	nt	nt	nt	nt	nt	nt
Nc1ccc2nc(Cc3ccccc3)[nH]c2c1	17%	0%	0%	-10%	-6%	16µM*	-6%[10.4 µM]	-8%	-16%	-9%	-3%
CN(Cc1ccccc1)C(=O)C1CCN(S(=O)(=O)c2cc([N+](=O)[O-])ccc2Cl)CC1	4%	7%	-3%	-6%	1%	4%	nt	nt	nt	nt	nt
O=C(O[C@@H]1OC2COC(=O)c3cc(O)c(O)c(O)c3-c3c(cc(O)c(O)c3O)C(=O)O[C@@H]([C@H]1O)[C@@H]2O)c1cc(O)c(O)c(O)c1	16%	28µM*	-28%	3%	?	?	-33%[38.3 µM]	-6%	?	?	?
O=C(CNCc1ccco1)Nc1cccc(S(=O)(=O)N2CCCCC2)c1	0%	4%	-1%	1%	-15%	18µM*	-4%[10.4 µM]	-7%	5%	0%	7%
Cc1cc(C(=O)CN2C(=O)NC3(CCCCC3)C2=O)c(C)n1Cc1ccco1	nt	-11%	3%	-6%	-4%	0%	nt	nt	nt	nt	nt
CC(=O)c1nnn(-c2ccc(C)cc2Cl)c1C	nt	0%	nt	nt	7%	nt	nt	nt	nt	nt	nt
C/C(CC(=O)Nc1ccc(Cl)c(Cl)c1)=N\NC(N)=S	17%	5%	7%	0%	-6%	10µM*	2%	-5%	-3%	-2%	3%
SMILES	NS1 function inh	Sm TGR inh	LmPK inhibitor	RE007 growth inh	Tb PYK inh	Giardia FBPA inh-1	Giardia growth	Mammal cell tox	Giardia FBPA inh-2	Rabbit aldolase	GAPDH counter
Cc1c(N=Nc2c(O)n(-c3ccc(Br)cc3)c(=O)[nH]c2=O)c(=O)n(-c2ccccc2)n1C	-14%	10µM*	0%	2%	-3%	16µM*	?	10%	9%	0%	-6%
COc1cc(CNC(=O)c2ccc3c(c2)c(C)c(C)n3Cc2cccc(C)c2)cc(OC)c1OC	nt	-8%	nt	nt	-2%	nt	nt	nt	nt	nt	nt
COc1ccc(/C=N\N2CCN(Cc3ccccc3Cl)CC2)cc1	22%	18%	-6%	?	14%	16µM*	-12%[10.4 µM]	-11%	-1%	6%	6%
COc1cccc([C@@H]2Oc3ccc(Br)cc3C(=O)[C@H]2OC(=O)Nc2ccc(C)c(Br)c2)c1	nt	nt	nt	nt	nt	0%	nt	nt	nt	nt	nt
CN(C(=O)c1ccc2c(c1)N(Cc1ccc(F)cc1)C(=O)c1ccccc1S2(=O)=O)C1CCCCC1	nt	-1%	nt	nt	4%	nt	nt	nt	nt	nt	nt
COc1ccc(Br)cc1CNc1ccccc1	-11%	0%	-4%	15%	-3%	28µM*	?	-2%	-5%	-6%	0%
Cc1cc(C)c(S(=O)(=O)/N=C2/C=C(Sc3ncn[nH]3)C(=O)c3ccccc32)cc1C	nt	0.32µM*	7.9µM*	?	5.6µM*	0.79µM*	14µM*	20µM*	6.3µM*	7.1µM*	5µM*
N/C(=N\NS(=O)(=O)c1ccccc1C(F)(F)F)c1ccccn1	2%	-6%	7%	7%	-5%	18µM*	6%[10.4 µM]	7%	13%	11%	7%
CS(=O)(=O)n1nc(OC(=O)c2cccc3ccccc23)cc1N	5%	0%	7%	2%	-12%	-4%	nt	nt	nt	nt	nt
Cc1nnc(N/N=C\c2ccc(-c3cccc(C(=O)O)c3)o2)n1N	0%	4%	-3%	-26%	-9%	8.9µM*	-53%	-6%	?	?	?
